Results published in PubChem BioAssay (EPA / NIEHS).
Inconclusive results are not listed. Calls of active or inactive are those of the source. How the source made its calls, unless noted: active means hit-call score of the fitted dose curve at least 0.9, where 1 is the maximum; inactive means score below 0.9. Peptide text beside a SMILES is read from it.

Tests used:
[1] = ACEA_ER_80hr: ACEA Biosciences xCELLigence Real-Time Cell Analysis on Estrogen Receptor Agonism for Proliferation (AID 2282667; active means hit-call score of the fitted dose curve at least 0.9, where 1 is the maximum); settings: T47D proliferation, impedance (xCELLigence), 80 h
Outline: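 Cell-growth kinetics were measured by impedance in T47D cells treated continuously with compound (top 100 uM final, 1:4 steps, 8 points). Activity at 80 h was scored as signal gain over the DMSO baseline.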

[2] = ATG_CRE_CIS: Attagene CIS-FACTORIAL HepG2 Assay for human cAMP Responsive Element (CRE) binding protein 3 (AID 2282926); settings: HepG2 CRE cis-reporter, Attagene multiplexed mRNA; actives raise or lower the signal
Outline: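 Cells carrying cis-regulated reporter constructs respond through their own endogenous factors. After 24 h treatment, RNA is reverse-transcribed, amplified, labelled and sized by capillary electrophoresis; up- and down-regulation are both scored against vehicle.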

[3] = molecular target: CCAAT/enhancer-binding protein beta (Homo sapiens) (UniProt P17676); test: ATG_C_EBP_CIS: Attagene CIS-FACTORIAL HepG2 Assay for human CCAAT/Enhancer Binding Protein (C/EBP) beta (AID 2282927); settings: HepG2 Attagene cis-factorial transcription factor reporter; actives raise or lower the signal
Outline: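 HepG2 transiently transfected with multiplexed reporter units under cis-regulatory promoters reporting endogenous C/EBPb activity. After 24 h exposure, reporter mRNA assayed by RT-PCR, fluorescent labelling, HpaI digestion and capillary electrophoresis; bidirectional fitting versus DMSO.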

[4] = ATG_CMV_CIS: Attagene CIS-FACTORIAL HepG2 Assay for human CMV (Internal Marker) (AID 2282928); settings: HepG2 CMV promoter reporter, transcription factor profiling; actives raise or lower the signal;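 further: endpoint acts as a background internal control marker rather than a target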
Outline: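 Bidirectional fits against DMSO are applied to reporter mRNA, read by RT-PCR with capillary electrophoresis, from HepG2 cells exposed 24 h. The endpoint serves as an internal CMV background marker within the cis-factorial reporter panel.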

[5] = ATG_DR4_LXR_CIS: Attagene CIS-FACTORIAL HepG2 Assay for human Liver X Receptor (LXR), DR4 submotif (AID 2282929); settings: HepG2 Attagene DR4 cis-reporter, mRNA transcription; actives raise or lower the signal
Outline: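 After transient transfection with multiplexed cis-promoter reporter units, HepG2 cells received test chemicals for 24 h. Reporter mRNA induction, detected by fluorescence after RT-PCR and capillary electrophoresis, was scored relative to DMSO.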

[6] = molecular target: Aryl hydrocarbon receptor (Homo sapiens) (UniProt P35869); test: ATG_Ahr_CIS: Attagene CIS-FACTORIAL HepG2 Assay for human Aryl Hydrocarbon Receptor (Ahr) (AID 2282930); settings: HepG2 AhR cis-factorial reporter transcription; actives raise or lower the signal
Outline: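 HepG2 cells transiently transfected with cis-element-driven multiplexed reporter units; endogenous AhR activity read as reporter mRNA 24 h after dosing, via RT-PCR, 6-FAM labelling, HpaI digestion and capillary electrophoresis. Bidirectional fit relative to DMSO.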

[7] = ATG_AP_1_CIS: Attagene CIS-FACTORIAL HepG2 Assay for human Activator Protein 1 (AP-1) (AID 2282931); settings: HepG2 Attagene cis-factorial AP-1 reporter mRNA; actives raise or lower the signal
Outline: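 After 24 h incubation with test chemical, RNA from transfected HepG2 cells was reverse-transcribed, amplified, fluorescently labelled and digested before capillary electrophoresis. Reporters were driven by cis-regulatory promoters; activity fitted bidirectionally versus DMSO.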

[8] = ATG_AP_2_CIS: Attagene CIS-FACTORIAL HepG2 Assay for human Activator Protein 2 (AP-2) (AID 2282932); settings: HepG2 AP-2 cis-reporter, Attagene transcription factor profiling; actives raise or lower the signal
Outline: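 Read-out: fluorescent reporter mRNA via RT-PCR and capillary electrophoresis, 24 h post-dose in transiently transfected HepG2. Endogenous factors drive cis-promoter reporters; gain or loss of signal fitted bidirectionally against DMSO.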

[9] = ATG_BRE_CIS: Attagene CIS-FACTORIAL HepG2 Assay for human Bone Morphogenetic Protein (BMP) Response Element (BRE) (AID 2282933); settings: HepG2 BMP response element reporter, Attagene transcription factor profiling; actives raise or lower the signal
Outline: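 HepG2 cells transiently transfected with multiplexed cis-element reporter units were dosed with chemical for 24 h. Reporter mRNA was measured by RT-PCR with fluorescent labelling, HpaI digestion and capillary electrophoresis; bidirectional fitting relative to DMSO.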

[10] = molecular target: Retinoic acid receptor alpha (Homo sapiens) (UniProt P10276); test: ATG_DR5_RAR_CIS: Attagene CIS-FACTORIAL HepG2 Assay for human Retinoic Acid Receptor Alpha (RARE), DR5 submotif (AID 2282934); settings: HepG2 Attagene cis-factorial RARE DR5 reporter, mRNA; actives raise or lower the signal;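 on AC50: reporter responds to endogenous RAR alpha beta and gamma in HepG2 not RARA alone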
Outline: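 HepG2 cells transiently transfected with multiplexed reporter units; DR5 cis-element drives reporter through endogenous transcription factors. After 24 h dosing, reporter mRNA quantified by RT-PCR, fluorescent labeling, HpaI digestion and capillary electrophoresis; bidirectional fitting versus DMSO.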

[11] = ATG_E_Box_CIS: Attagene CIS-FACTORIAL HepG2 Assay for human Enhancer Box (E-box) (AID 2282936); settings: HepG2 E-box cis-reporter transcription, actives raise or lower the signal
Outline: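 Transiently transfected HepG2, endogenous TF-driven reporters, 24 h dosing. Readout: RT-PCR plus capillary electrophoresis of fluorescent reporter fragments. Gain or loss of signal fitted bidirectionally against DMSO baseline.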

[12] = ATG_M_61_CIS: Attagene CIS-FACTORIAL HepG2 Assay for M61 Transcription Factor (Internal Marker) (AID 2282937); settings: HepG2 Attagene CIS-FACTORIAL M61 internal marker reporter; actives raise or lower the signal
Outline: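 Using transiently transfected HepG2 liver cells, reporter transcript levels were assessed 24 h post-dosing by RT-PCR and capillary electrophoresis. Changes in either direction were fitted relative to DMSO controls.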

[13] = ATG_M_19_CIS: Attagene CIS-FACTORIAL HepG2 Assay for M19 Transcription Factor (Internal Marker) (AID 2282939); settings: HepG2 Attagene CIS-FACTORIAL M19 internal marker reporter; actives raise or lower the signal
Outline: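 HepG2 cells transiently transfected with cis-regulated multiple reporter transcription units were dosed for 24 h; reporter mRNA was quantified by RT-PCR, 6-FAM primer-extension labelling, HpaI digestion and capillary electrophoresis, with bidirectional fitting against DMSO baseline.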

[14] = ATG_Ets_CIS: Attagene CIS-FACTORIAL HepG2 Assay for human Erythroblast Transformation Specific (ETS) (AID 2282941); settings: HepG2 ETS cis-reporter transcription, actives raise or lower the signal
Outline: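 Endogenous transcription factor activity read as reporter mRNA via RT-PCR and capillary electrophoresis, with gain or loss fitted bidirectionally against DMSO. Human HepG2 liver cells, transiently transfected CIS reporter constructs, 24 h exposure.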

[15] = molecular target: Hepatocyte nuclear factor 3-beta (Homo sapiens) (UniProt Q9Y261); test: ATG_FoxA2_CIS: Attagene CIS-FACTORIAL HepG2 Assay for human Forkhead box A2 (FOXA2) (AID 2282942); settings: HepG2 cis-reporter transcription factor activity, 24 h; actives raise or lower the signal
Outline: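 Fluorescence signal of reporter cDNA fragments, separated by capillary electrophoresis, reflects endogenous transcription factor activity in transfected HepG2 after 24 h. Both increases and decreases fitted against DMSO.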

[16] = ATG_FoxO_CIS: Attagene CIS-FACTORIAL HepG2 Assay for human Forkhead box O (FoxO) (AID 2282943); settings: HepG2 Attagene cis-reporter, FoxO element, mRNA; actives raise or lower the signal
Outline: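 HepG2 cells transiently transfected with cis-element-driven reporter units report endogenous FoxO activity. After 24 h chemical exposure, reporter mRNA quantified by RT-PCR, fluorescent labeling, HpaI digestion and capillary electrophoresis; bidirectional fit versus DMSO.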

[17] = molecular target: Transcription factor E2F1 (Homo sapiens) (UniProt Q01094); test: ATG_E2F_CIS: Attagene CIS-FACTORIAL HepG2 Assay for human E2F Transcription Factor 1 (AID 2282935); settings: HepG2 Attagene cis-reporter, E2F reporter RNA transcripts; actives raise or lower the signal
Outline: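 Transient MRTU transfection of HepG2; 24 h compound exposure; RNA → oligo(dT) RT → PCR → FAM label → HpaI cut → CE fluorescence. Gain/loss of signal fit against DMSO.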

[18] = ATG_EGR_CIS: Attagene CIS-FACTORIAL HepG2 Assay for human Early Growth Response 1 (EGR1) (AID 2282938); settings: HepG2 Attagene CIS-FACTORIAL EGR reporter mRNA; actives raise or lower the signal
Outline: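 Fluorescent capillary-electrophoresis signal of reporter cDNA fragments serves as read-out. HepG2 cells bear transiently transfected cis-promoter reporter units and are exposed 24 h; gain- or loss-of-signal is fitted against DMSO.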

[19] = ATG_ERE_CIS: Attagene CIS-FACTORIAL HepG2 Assay for Estrogen Response Element (ERE) (AID 2282940); settings: HepG2 ERE cis-reporter, Attagene RNA transcript; actives raise or lower the signal
Outline: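 HepG2 cells transiently transfected with cis-promoter-driven multiplexed reporter transcription units report endogenous TF activity. After 24 h compound exposure, reporter mRNA is quantified by RT-PCR with capillary electrophoresis fluorescence; bidirectional fitting versus DMSO baseline.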

[20] = ATG_GATA_CIS: Attagene CIS-FACTORIAL HepG2 Assay for human GATA Binding Protein (AID 2282944); settings: HepG2 GATA cis-element reporter, Attagene multiplex mRNA; actives raise or lower the signal
Outline: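 HepG2 cells transiently transfected with multiplexed cis-element reporter units reflecting endogenous transcription factor activity; reporter mRNA measured after 24 h dosing by RT-PCR, 6-FAM labeling, HpaI digestion and capillary electrophoresis. Bidirectional fitting versus DMSO baseline.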

Sequence of Transcription factor E2F1 (Homo sapiens) (Q01094 whole entry, looked up): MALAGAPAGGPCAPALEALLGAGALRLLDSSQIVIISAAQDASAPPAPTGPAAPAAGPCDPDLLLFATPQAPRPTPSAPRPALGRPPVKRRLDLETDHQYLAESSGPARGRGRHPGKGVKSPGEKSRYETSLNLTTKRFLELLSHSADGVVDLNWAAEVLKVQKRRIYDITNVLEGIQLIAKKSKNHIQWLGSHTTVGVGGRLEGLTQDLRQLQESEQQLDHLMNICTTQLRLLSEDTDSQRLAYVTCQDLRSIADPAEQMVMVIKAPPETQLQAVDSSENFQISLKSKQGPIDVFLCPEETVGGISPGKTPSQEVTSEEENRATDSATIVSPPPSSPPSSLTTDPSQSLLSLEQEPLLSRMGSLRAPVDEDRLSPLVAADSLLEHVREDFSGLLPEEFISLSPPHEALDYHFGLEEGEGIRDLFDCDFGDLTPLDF
Sequence of Retinoic acid receptor alpha (Homo sapiens) (P10276 whole entry, looked up): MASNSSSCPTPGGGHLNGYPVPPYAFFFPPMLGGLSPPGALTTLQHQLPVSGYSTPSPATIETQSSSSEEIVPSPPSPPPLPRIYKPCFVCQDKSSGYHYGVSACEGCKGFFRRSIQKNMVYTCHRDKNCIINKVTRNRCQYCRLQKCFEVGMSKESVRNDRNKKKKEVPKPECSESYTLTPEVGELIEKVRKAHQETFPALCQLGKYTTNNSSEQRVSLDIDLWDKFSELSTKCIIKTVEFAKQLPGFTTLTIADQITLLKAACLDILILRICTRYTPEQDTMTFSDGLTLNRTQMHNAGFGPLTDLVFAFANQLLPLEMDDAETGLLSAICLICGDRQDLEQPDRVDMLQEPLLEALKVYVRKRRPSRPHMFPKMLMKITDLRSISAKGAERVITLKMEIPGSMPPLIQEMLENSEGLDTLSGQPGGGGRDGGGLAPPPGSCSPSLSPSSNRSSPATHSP
Sequence of CCAAT/enhancer-binding protein beta (Homo sapiens) (P17676 whole entry, looked up): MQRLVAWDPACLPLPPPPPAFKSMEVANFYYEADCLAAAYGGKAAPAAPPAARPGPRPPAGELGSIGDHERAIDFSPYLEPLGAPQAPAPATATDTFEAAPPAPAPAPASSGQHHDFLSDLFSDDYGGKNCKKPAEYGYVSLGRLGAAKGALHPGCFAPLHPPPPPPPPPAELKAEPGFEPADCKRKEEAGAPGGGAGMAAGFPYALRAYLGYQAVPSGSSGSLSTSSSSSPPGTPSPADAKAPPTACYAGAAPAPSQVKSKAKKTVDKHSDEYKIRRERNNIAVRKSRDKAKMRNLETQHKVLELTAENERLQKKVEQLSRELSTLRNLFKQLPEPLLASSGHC
Sequence of Hepatocyte nuclear factor 3-beta (Homo sapiens) (Q9Y261 whole entry, looked up, the tested form may be a part): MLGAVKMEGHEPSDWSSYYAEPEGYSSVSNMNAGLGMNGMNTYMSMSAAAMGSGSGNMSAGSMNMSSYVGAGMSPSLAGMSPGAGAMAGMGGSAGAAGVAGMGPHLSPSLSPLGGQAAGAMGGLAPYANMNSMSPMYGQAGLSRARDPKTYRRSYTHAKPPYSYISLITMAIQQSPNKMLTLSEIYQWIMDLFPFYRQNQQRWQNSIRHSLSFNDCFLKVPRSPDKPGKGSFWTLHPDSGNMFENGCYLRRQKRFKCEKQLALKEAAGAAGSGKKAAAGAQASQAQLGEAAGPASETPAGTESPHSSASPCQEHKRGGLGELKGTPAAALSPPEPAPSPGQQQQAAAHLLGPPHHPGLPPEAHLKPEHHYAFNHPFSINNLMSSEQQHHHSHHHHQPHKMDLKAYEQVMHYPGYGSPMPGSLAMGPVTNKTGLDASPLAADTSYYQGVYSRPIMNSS
Sequence of Aryl hydrocarbon receptor (Homo sapiens) (P35869 whole entry, looked up): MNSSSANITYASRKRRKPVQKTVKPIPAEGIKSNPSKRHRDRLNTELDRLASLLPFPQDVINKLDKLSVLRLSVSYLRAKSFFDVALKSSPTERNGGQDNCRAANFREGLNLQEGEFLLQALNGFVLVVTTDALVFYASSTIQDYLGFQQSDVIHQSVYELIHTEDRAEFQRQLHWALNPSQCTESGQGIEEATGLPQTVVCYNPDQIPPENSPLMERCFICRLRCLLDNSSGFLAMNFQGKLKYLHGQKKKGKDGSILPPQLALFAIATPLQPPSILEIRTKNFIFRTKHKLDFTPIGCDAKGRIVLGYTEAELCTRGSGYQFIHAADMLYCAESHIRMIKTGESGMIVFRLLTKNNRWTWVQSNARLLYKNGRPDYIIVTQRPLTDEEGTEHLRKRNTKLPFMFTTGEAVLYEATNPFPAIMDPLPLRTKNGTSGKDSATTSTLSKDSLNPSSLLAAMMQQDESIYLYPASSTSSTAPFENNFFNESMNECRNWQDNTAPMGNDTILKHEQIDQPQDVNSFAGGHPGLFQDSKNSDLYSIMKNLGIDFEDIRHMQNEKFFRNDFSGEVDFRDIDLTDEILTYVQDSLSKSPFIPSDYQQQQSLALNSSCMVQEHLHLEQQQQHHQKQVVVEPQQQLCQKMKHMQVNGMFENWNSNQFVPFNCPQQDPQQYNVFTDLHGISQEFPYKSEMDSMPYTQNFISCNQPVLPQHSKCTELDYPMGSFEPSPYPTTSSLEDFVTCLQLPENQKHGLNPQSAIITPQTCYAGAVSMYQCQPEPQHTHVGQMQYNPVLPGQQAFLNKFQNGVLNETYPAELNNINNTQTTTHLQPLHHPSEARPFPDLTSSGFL

COC(C=C(C)CCC=C(C)C)OC
outcome [1]: inactive
outcome [2]: inactive
outcome [3]: inactive
outcome [4]: inactive
outcome [5]: inactive
outcome [6]: inactive
AC50 [7]: 146 µM (active)
outcome [8]: inactive
outcome [9]: inactive
outcome [10]: inactive
outcome [11]: inactive
outcome [12]: inactive
outcome [13]: inactive
outcome [14]: inactive
outcome [15]: inactive
outcome [16]: inactive

COC(=O)[C@H](Cc1ccccc1)NC(=O)[C@@H](N)CC(=O)O (H-Asp-Phe-OMe)
outcome [1]: inactive
outcome [2]: inactive
outcome [3]: inactive
outcome [4]: inactive
outcome [5]: inactive
outcome [6]: inactive
outcome [7]: inactive
outcome [8]: inactive
outcome [10]: inactive
outcome [17]: inactive
outcome [11]: inactive
outcome [12]: inactive
outcome [18]: inactive
outcome [13]: inactive
AC50 [19]: 42.1 µM (active)
outcome [14]: inactive
outcome [15]: inactive
outcome [16]: inactive

O=S(=O)(O)c1ccc(Nc2nc(Nc3ccc(C=Cc4ccc(Nc5nc(Nc6ccc(S(=O)(=O)O)cc6)nc(N(CCO)CCO)n5)cc4S(=O)(=O)O)c(S(=O)(=O)O)c3)nc(N(CCO)CCO)n2)cc1
outcome [1]: inactive
outcome [2]: inactive
outcome [3]: inactive
outcome [4]: inactive
outcome [5]: inactive
outcome [6]: inactive
outcome [7]: inactive
outcome [8]: inactive
outcome [9]: inactive
outcome [10]: inactive
outcome [11]: inactive
outcome [12]: inactive
outcome [18]: inactive
outcome [13]: inactive
outcome [19]: inactive
outcome [14]: inactive
outcome [15]: inactive
outcome [16]: inactive
outcome [20]: inactive

Cc1cc(C)c(C=O)c(C)c1
outcome [1]: inactive
outcome [2]: inactive
outcome [3]: inactive
outcome [4]: inactive
outcome [5]: inactive
outcome [6]: inactive
outcome [7]: inactive
outcome [8]: inactive
outcome [9]: inactive
AC50 [10]: 3.85 µM (active)
outcome [17]: inactive
outcome [11]: inactive
outcome [12]: inactive
outcome [13]: inactive
outcome [14]: inactive
outcome [15]: inactive
outcome [16]: inactive
outcome [20]: inactive

CC/C=C\C/C=C\C/C=C\CCCCCCCC(=O)OC
outcome [1]: inactive
outcome [2]: inactive
outcome [3]: inactive
outcome [4]: inactive
AC50 [5]: 71.1 µM (active)
AC50 [6]: 47.6 µM (active)
AC50 [7]: 70.6 µM (active)
AC50 [8]: 100 µM (active)
AC50 [9]: 167 µM (active)
AC50 [10]: 100 µM (active)
outcome [17]: inactive
AC50 [11]: 134 µM (active)
outcome [12]: inactive
AC50 [19]: 38.9 µM (active)
outcome [14]: inactive
AC50 [16]: 158 µM (active)
outcome [20]: inactive

C=CC(=O)OCCCCCCCC(C)C
outcome [1]: inactive
AC50 [2]: 77.2 µM (active)
AC50 [3]: 63.1 µM (active)
outcome [4]: inactive
AC50 [5]: 160 µM (active)
outcome [6]: inactive
outcome [7]: inactive
outcome [8]: inactive
outcome [9]: inactive
AC50 [10]: 70.5 µM (active)
AC50 [11]: 157 µM (active)
outcome [12]: inactive
outcome [18]: inactive
outcome [13]: inactive
AC50 [19]: 100 µM (active)
outcome [14]: inactive
outcome [15]: inactive
outcome [16]: inactive

O=C(O)C(F)(F)C(F)(F)C(F)(F)C(F)(F)C(=O)O
outcome [1]: inactive
outcome [2]: inactive
outcome [3]: inactive
outcome [4]: inactive
outcome [5]: inactive
outcome [6]: inactive
outcome [7]: inactive
outcome [8]: inactive
outcome [10]: inactive
outcome [17]: inactive
outcome [11]: inactive
outcome [12]: inactive
outcome [18]: inactive
outcome [13]: inactive
outcome [19]: inactive
outcome [14]: inactive
outcome [15]: inactive
outcome [16]: inactive
outcome [20]: inactive

CCc1cccc(C)c1N(C(=O)CS(=O)(=O)O)C(C)COC (configuration not stated)
outcome [1]: inactive
outcome [2]: inactive
outcome [3]: inactive
outcome [4]: inactive
outcome [5]: inactive
outcome [6]: inactive
outcome [7]: inactive
outcome [8]: inactive
outcome [10]: inactive
outcome [17]: inactive
outcome [11]: inactive
outcome [12]: inactive
outcome [18]: inactive
outcome [13]: inactive
outcome [14]: inactive
outcome [15]: inactive
outcome [16]: inactive
